Consider 102 compounds from PubChem BioAssay AID651820 (National Center for Advancing Translational Sciences (NCATS), 2012).

Each structure is given as a SMILES string. Hit rate of the full screen: of about 340,000 compounds, about 12,000 (3.5%) were called active. A call without a number means that no potency is given here. Not shown: some 18% with an inconclusive outcome. Calls come from the whole dose curve; as a rule, active = well fitted inhibition curve with a large enough effect; inconclusive = small, poorly fitted or top-dose-only effect, or another doubt; inactive = no such curve, though single readings can be large or run the other way. For the sample, actives were picked, then their nearest neighbours and some compounds at random.
Potency is the fitted concentration of half-maximal effect.

The test can be described thus: qHTS Assay for Inhibitors of Hepatitis C Virus (HCV). The conditions noted are these: Huh7.5.1 HCVcc-Cre infection, luciferase reporter, 44 h; series mostly up to 41.8 µM. An outline of the steps:
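HCVcc-Cre virus at an moi near 0.5 was added right after compound to cells cultured 4 h from seeding (1,000 cells/well). Luciferase activity was determined 44 h later, 15 min after substrate addition at RT.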
In general terms: qHTS replaces the single test concentration by a dilution series.
With `CCCc1cc(=O)[nH]c(SCC(=O)Nc2ccc(S(=O)(=O)N3CCCC3)cc2)n1`, the Potency entry was “inactive”.

Consider `COC1=CC(=O)OC(C)(c2ccccc2)C1` (configuration not stated), for which the Potency entry is “inactive”. The result for `COc1cccc(NS(=O)(=O)c2ccc(-c3coc(C)n3)cc2)c1` reads “inactive”. The result for `COc1cc(OC)cc(-c2c(-c3ccc(F)cc3)c3cc(-c4ccc5cc[nH]c5c4)ccc3n2C)c1` reads 10 µM (active). For the compound `CCN(CC)CCCNC(=O)c1c(O)c2cc(F)cc3c2n(c1=O)C(C)CC3` (configuration not stated), the Potency was 10 µM (active). The value for `O=C(NCc1ccc2c(c1)OCO2)c1cc([N+](=O)[O-])ccc1N1CCOCC1` was “inactive”; that for `CCOC(=O)N1CCN(Cc2nc3cc(NC(C)=O)ccc3n2C)CC1` was “inactive”. For `O=C(CN1CCOCC1)Nc1ccccc1`, the Potency result was “inactive”. The result for `Cc1cccc(NC(=S)NC(=O)c2ccc(Br)o2)c1` reads “inactive”; that for `C/C(=N\Nc1ccc(Cl)nn1)c1ccccc1O`, 0.501 µM (active). The value for `Cc1cc(N/N=C/c2ccccc2F)c2ccccc2n1` was “inactive”; that for `COC(=O)C1CC2=C(CC(C)(C)CC2=O)N(c2ccccc2)C1=O` (configuration not stated) was “inactive”; that for `O=C(Nc1ccc(N2CCN(C(=O)C3CC3)CC2)cc1)c1cccs1` was “inactive”.

On to `COc1ccc(CN2CCC(n3nccc3NC(=O)CCCc3ccccc3)CC2)cc1C`, for which the Potency was 10 µM (active).

On to `C#CCOCCOCCOCCNc1nc(N2CCN(C(=O)[C@H](CCCCN)n3cc(CCC(=O)O)nn3)CC2)nc(N2CCN(C(=O)[C@H](CCCCN)n3cc(CC(C)O)nn3)CC2)n1` (some centres not stated), for which the Potency entry was “inactive”. The result for `Oc1[nH]c2ccccc2c1N=Nc1c(F)c(F)c(F)c(F)c1F` reads “inactive”; that for `CCOc1ccc(NC(=O)CSc2nncn2C)cc1`, “inactive”; that for `Cc1ccc(-c2csc(NCCc3nc4cc(Cl)c(Cl)cc4n3CCOCCO)n2)cc1`, “inactive”. The value for `COc1ccc(C(=O)C[n+]2ccc(N)c(C)c2C)cc1` was 2.24 µM (active); that for `Cc1cc(OCc2cc(C(=O)NCc3cc(C(C)C)no3)no2)cc(C)c1Cl` was “inactive”. The result for `Cc1ccc(COC(=O)CN2C(=O)NC3(CCCC3)C2=O)cc1` reads “inactive”. With `CCCCNC(=O)CSc1nc2n[nH]c(C)c2c(=N)n1-c1cccc(Cl)c1C`, the Potency was 15.8 µM (active). The result for `COc1cc(O)c2c(=O)c3c(O)c(O)ccc3oc2c1OC` reads “inactive”; that for `CC[C@]12c3[nH]c4ccc(OC)cc4c3CCN1C(=O)C(CC(=O)NCCN1CCOCC1)C[C@@H]2C(=O)N1CCN(C(=O)C2CC2)CC1` (some centres not stated), “inactive”; that for `C/C=C/c1ccc(OCCOc2ccc(C=O)cc2OC)c(OC)c1`, “inactive”.

On to `CC(C)=C(NC(=O)c1ccccc1)C(=O)N/N=C(\C)c1ccccc1O`, for which the Potency entry was “inactive”. The result for `COc1cnc(-c2ccccn2)nc1Oc1ccc(C(C)(C)C)cc1` reads 10 µM (active); that for `COc1ccc(-c2nnc(SCC(=O)c3cccs3)o2)c(OC)c1`, “inactive”. The value for `O=C(C1CCCN(S(=O)(=O)c2ccccc2)C1)N1CCN(c2ccc(F)cc2)CC1` (configuration not stated) was 20 µM (active); that for `CC(=O)N1c2ccc(S(=O)(=O)N3CCC(C(=O)NC4CCCC(C)C4C)CC3)cc2CC1C` (configuration not stated) was “inactive”; that for `O=C(Nc1ccccn1)C1CCN(S(=O)(=O)c2ccccc2)CC1` was “inactive”.

Regarding `CCN1C[C@@H]2[C@@H]3C(=O)N(C)C(=O)[C@@H]3[C@](C)(C1=O)N2C(=O)c1ccccc1`, the Potency result was “inactive”. The result for `O=c1[nH]c(-c2cccs2)nc2ccccc12` reads “inactive”; that for `Cc1cc(C)c(-c2c(O)c3ccccc3n(C)c2=O)c(C)c1`, 11.2 µM (active); that for `C[C@]12c3[nH]c4ccc(Cl)cc4c3CCN1C(=O)[C@@H](CC(=O)NCCCn1ccnc1)C[C@@H]2C(=O)N1CCOCC1`, “inactive”. Consider `CC1CC(C)CN(C(=O)COC(=O)c2ccc3ncsc3c2)C1` (configuration not stated), for which the Potency entry was “inactive”.

For `CN(C)C(=O)CCc1ccc2c3c([nH]c2c1)[C@]1(C)[C@@H](C(=O)N2CCCCC2)C[C@H](CC(=O)NCCC2=CCCCC2)C(=O)N1CC3`, the Potency result was “inactive”. Take `COc1cc(C(=O)N2CCN(S(=O)(=O)c3ccc(C(C)C)cc3)CC2)ccc1OCC(=O)N1CCOCC1`: the Potency entry was “inactive”.

For `COc1cc2[nH]c(=S)n(Cc3ccc(F)cc3)c(=O)c2cc1OC`, the Potency result is “inactive”. The result for `O=C(CCN1CCN(C/C=C/c2ccccc2)CC1)Nc1ccccc1Cl` reads “inactive”.

Regarding `CCOc1ccc(C(O)Cc2nc3ccccc3n2C)cc1` (configuration not stated), the Potency entry is “inactive”.

For `O=C(c1ccc(Cl)c(S(=O)(=O)N2CCCCCC2)c1)N1CCN(c2ccc(O)cc2)CC1`, the Potency entry was “inactive”. The result for `Cc1ccccc1CSCCNC(=O)c1ccc(N(C)S(=O)(=O)c2ccccc2)cc1` reads 10 µM (active); that for `COc1ccc(S(=O)(=O)N2CCOC2CNC(=O)C(=O)NCc2ccncc2)cc1C` (configuration not stated), “inactive”. On to `O=C(c1cc(-c2ccc(Cl)cc2)on1)N1CCN(c2ccccc2)CC1`, for which the Potency result is “inactive”.

Regarding `O=C(NCCCc1ccccc1)C(=O)NCC1OCCN1S(=O)(=O)c1ccccc1` (configuration not stated), the Potency entry was “inactive”. The value for `CSc1ccc(S(=O)(=O)NC2CCCCC2)cc1` was “inactive”; that for `Cc1ccc(OCC(=O)Nc2ccc(N3CCN(C(=O)c4ccco4)CC3)cc2)c(C)c1` was 7.08 µM (active); that for `O=C(c1ccc(N2CCOCC2)c([N+](=O)[O-])c1)N1CCN(c2ccccc2F)CC1` was “inactive”.

Take `COc1ccc([C@@H]2[C@@H]3C(=O)N(C(C)(C)C)C(=O)[C@@H]3[C@]3(Cc4ccccc4)C(=O)N(c4cccc(Br)c4)C(=O)N23)cc1`: the Potency entry is “inactive”. The result for `O=C(NNc1nc(N2CCCC2)nc(N2CCCC2)n1)c1ccccc1` reads “inactive”; that for `Cc1ccc(S(=O)(=O)N2[C@@H](c3cccc4ccccc34)C(C(=O)O)=C[C@H]2C(C)(C)C)cc1`, “inactive”. The value for `O=C(N/N=C/c1ccc([N+](=O)[O-])o1)c1cn(-c2ccccc2)nc1-c1ccc(F)cc1` was “inactive”. Regarding `CCOc1ccc(C(=O)Nc2cc(OC)ccc2OC)cc1`, the Potency is 8.91 µM (active). The value for `O=[N+]([O-])c1ccc(S(=O)(=O)Nc2cccc(-c3ccc(N4CCCC4)nn3)c2)cc1` was “inactive”; that for `Cc1cc(N2CCN(c3ccccc3)CC2)nc(N2CCOCC2)n1` was “inactive”.

In the case of `O=C(N/N=C/c1ccc(OC(=O)c2ccccc2Cl)cc1)c1ccc(O)cc1`, the Potency entry is “inactive”. The result for `COc1ccc(C(CNC(=O)c2cc(S(=O)(=O)Nc3cccc(C)c3)ccc2C)N2CCCC2)cc1` (configuration not stated) reads “inactive”; that for `NC(=O)c1ncn([C@@H]2O[C@H](CN=C3NS(=O)(=O)c4ccccc43)[C@@H](O)[C@H]2O)n1`, “inactive”.

`O=C(O)C1C2C=CC(O2)C1C(=O)Nc1ccccn1` (configuration not stated): the Potency result is “inactive”.

Turning to `COC(=O)[C@]1(C)N[C@H](c2ccc(-c3ccc(Cl)c(Cl)c3)cc2)[C@@H]2C(=O)N(C)C(=O)[C@@H]21`, the Potency entry was “inactive”.

`CCCC(NCC(=O)Nc1ccccc1C(=O)NC1CC1)c1ccccc1` (configuration not stated): the Potency entry was “inactive”. Take `CCN(C(=O)COC(=O)c1sccc1C)c1c(N)n(Cc2ccccc2)c(=O)[nH]c1=O`: the Potency result is “inactive”. The value for `O=c1ccc(S(=O)(=O)N2CCCC2)cn1Cc1nc(-c2ccccc2)no1` was “inactive”.

Regarding `O=S(=O)(Nc1ccc(O)c2ccccc12)c1ccc(OC(F)(F)F)cc1`, the Potency entry is “inactive”. As to `CCOc1ccc(CCNC(=O)CN2C(=O)NC3(CCc4ccccc43)C2=O)cc1OCC` (configuration not stated), the Potency result is “inactive”.

As to `Cc1sc2c(c1C)c(=O)n(-c1ccccc1)c(=O)n2CC(=O)NCC1CCCO1` (configuration not stated), the Potency entry was “inactive”. The value for `COc1ccc2nc3n(c(=O)c2c1)-c1ccc(Cl)cc1C(=O)NC3Cc1ccccc1` (configuration not stated) was “inactive”; that for `COc1c(C)c2c(c(O)c1C/C=C(\C)CCC(=O)O)C(=O)OC2` was 2 µM (active). The result for `CSc1nsc(NC(=O)Nc2ccccc2)n1` reads “inactive”; that for `COc1ccc(-n2c(-c3ccc(OC)c(OC)c3)n[nH]c2=S)cc1`, “inactive”.

Consider `COC(=O)c1c(NC(=O)C2CC(C)=C(C)CC2C(=O)O)sc2c1CCCCC2` (configuration not stated), for which the Potency result was “inactive”. The result for `COc1ccc(OCCCCN2CCC(C)CC2)cc1` reads “inactive”; that for `CC1CCN(C(=O)COC(=O)c2cc(S(=O)(=O)N3CCOCC3)ccc2Cl)CC1`, “inactive”. The value for `C[C@]12CCC(=O)C=C1C=CC1C2CC[C@@]2(C)C1CC[C@@]21CCC(=O)O1` (some centres not stated) was “inactive”; that for `Clc1ccc(Nc2ncnc3c2nnn3Cc2ccccc2)cc1` was “inactive”; that for `CC(=O)Nc1ccc(OCC(O)CN2CCN(c3ccccc3Cl)CC2)cc1` (configuration not stated) was “inactive”.

As to `Fc1ccccc1COc1cccc2cccnc12`, the Potency entry is “inactive”. The result for `Nc1cc2c(cc1Br)-c1ccc(F)cc1C2=O` reads 12.6 µM (active); that for `O=C(COC(=O)c1ncc(Cl)c(Cl)c1Cl)NCc1ccccc1`, “inactive”; that for `O=C(NCCC1=CCCCC1)c1ccc(-n2cncn2)cc1`, “inactive”. On to `O=C(COC(=O)CN1C(=O)C2CCCCC2C1=O)Nc1ccc(F)c(F)c1F` (configuration not stated), for which the Potency entry was “inactive”. With `CC(C)Oc1ccc(C(=O)NCC(=O)Nc2ccc3c(c2)CCC3)cc1`, the Potency result is “inactive”. The result for `CCCCn1c(SCc2ncc(-c3ccccc3)o2)nc2cc(S(N)(=O)=O)ccc21` reads 6.31 µM (active). For `Cc1cccn2c(=O)c3cc(C#N)c(=NC(=O)c4cccnc4)n(CC4CCCO4)c3nc12` (configuration not stated), the Potency entry was “inactive”. The result for `C[C@@H]1CN([C@@H](C)CO)C(=O)c2cc(NC(=O)C3CC3)ccc2O[C@H]1CN(C)C` reads “inactive”.

`C=CCC1(CC=C)CCCN1C(=O)c1cc(COc2ccc(-n3cncn3)cc2)on1`: the Potency was 5.01 µM (active). The value for `CN(C)C(=O)N=NC(=O)N(C)C` was “inactive”. The value for `CCOc1ccc(CCNC(=O)COC(=O)c2c(OC)cccc2OC)cc1OCC` was “inactive”. On to `O=C(Nc1ccon1)c1sc2ccccc2c1Cl`, for which the Potency entry is “inactive”. With `NC1=NC(c2ccc([N+](=O)[O-])cc2)N(c2ccc(F)cc2)C(N)=N1` (configuration not stated), the Potency result was “inactive”.

For the compound `NC(=O)C1(Nc2ccc([N+](=O)[O-])cc2)CCCC1`, the Potency entry is “inactive”. The result for `FC(F)(F)c1cccc(Nc2ncnc3ccccc23)c1` reads “inactive”. As to `COc1cccc(CNC(=O)c2n[nH]c3ccccc23)c1`, the Potency entry is “inactive”.

Take `C/[N+]([O-])=C\c1ccc([N+](=O)[O-])o1`: the Potency result was “inactive”.

On to `O=C(COC(=O)c1ccc(F)cc1)Nc1ccc2c(c1)OCO2`, for which the Potency result was “inactive”. The result for `CCS(=O)(=O)c1cc([N+](=O)[O-])c(Sc2ccccc2N)s1` reads 7.08 µM (active). The value for `COc1ccc(CCC(=O)c2ccc(OC)cc2)cc1` was “inactive”; that for `CC(C)CN1CC(C)C(=O)N(c2ccccc2)C1=S` (configuration not stated) was “inactive”. The value for `CCNc1nc(-c2cc3ccccc3o2)cs1` was “inactive”; that for `CCN(C(=O)CSc1nnnn1-c1ccccc1OC)C1CCS(=O)(=O)C1` (configuration not stated) was “inactive”; that for `CC(=O)Nc1ccc(NC(=O)CSc2ncnc3c2cnn3Cc2ccccc2)cc1` was “inactive”.
